Results: PubChem BioAssay
Several values for one entry are separate records, joined by “and”; a condition that tells them apart may be missing. Equal entries are not always repeated. For some assays here: Measured potencies and affinities stand elsewhere. Activity calls are given as the source filed them. Rule as the data show it, unless noted: active = parasite load remaining mostly below about 12% (no sharp cut-off); inactive = mostly above about 10%.

Assays:
[1] = blockers of polyQ-driven CASP3 activation – cell-based (AID 1583); settings: polyglutamine-induced caspase-3 activation, cell assay; stronger effect = higher value;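 tested at 10 µM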
[2] = yeast 75Q aggregation reduction – 75Q-TubU reporter (AID 1593); settings: Yeast 75Q polyglutamine aggregation reporter
[3] = restoration of touch response, mutant HTT neurons – whole organism, C. elegans mechanosensory neurons, N-terminal huntingtin (AID 1599); settings: C. elegans polyQ-huntingtin mechanosensory neurons, stronger effect = higher value
[4] = blockers of cytochrome c efflux from mitochondria – biochemical, purified mitochondria (AID 1603); settings: stronger effect = lower value;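 also: mouse liver mitochondria challenged with calcium chloride; signal normalized to the plate average as 100%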
[5] = polyglutamine aggregate formation blockers (AID 1604); settings: polyglutamine-induced protein aggregation inhibition assay; stronger effect = higher value; tested at 2.5 µM
[6] = glutamate transport activators, MN-1 cells, MN-1 cell line (AID 1612); settings: MN-1 motor neuron cells, stronger effect = higher value;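 also: tested at 1 µM final; 0% = mean of DMSO vehicle wells on each plate; positive means more glutamate uptake than control and negative means less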
[7] = GFP-Q80 aggregate reduction, neuronal-like cells, cell-based, NGF-treated PC12, GFPQ80 (AID 1614); settings: PC12 NGF-treated GFP-polyQ80 inclusion reduction;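 also: lower means fewer inclusions and 0 means no inclusions at all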
[8] = 75Q-TubH aggregate inhibition, S. cerevisiae, yeast (AID 1616); settings: S. cerevisiae 75Q-TubH polyglutamine aggregation suppression; stronger effect = higher value
[9] = P. berghei load reduction in hepatocytes – cell-based, HepG2, luciferase luminescence, HepG2 viability, primary screen (AID 624349);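 also: 100% = mean of DMSO negative control wells on the same plate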; settings: P. berghei liver stage in HepG2, luciferase luminescence, concentration not given here; parasite load remaining: stronger effect = lower value; viability: measured here: HepG2 viability without parasites
[10] = EMT-state selective cytotoxicity in co-culture – imaging, PC-3E GFP, TEM4-18 mCherry, primary screen (AID 1345086;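 active = compounds killing one labelled cell type while sparing the other, by normalised counts and ratio limits, not self-fluorescent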;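 as to all read-outs here: cells exposed to compound for 72 h before imaging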;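 as to red/green cell ratio (normalised): normalised mesenchymal count divided by normalised epithelial count so high means epithelial killing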); settings: PC-3E GFP / TEM4-18 mCherry co-culture, imaging cell counts, at 1 µM; for red/green cell ratio (normalised): actives lie on both sides, counts scaled to control wells, 1 = unselective
[11] = viability loss with induced miR-34 in A549 – imaging, A549 dox-inducible miR-34, nuclei and caspase counts, primary screen (AID 1347080;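 active = compounds whose cell count with miR-34 switched on is under 0.7 times the count with it off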); settings: A549 miR-34 inducible, Hoechst nuclei count, 48 h
[12] = measured here: epithelial PC-3E GFP cell survival
[13] = measured here: mesenchymal TEM4-18 mCherry cell survival
[14] = stronger effect = lower value, cell number ratio, induced over uninduced
[15] = measured here: relative caspase fold change +Dox/-Dox
[16] = measured here: total cells with miR-34 induction, stronger effect = lower value
[17] = measured here: total cells without miR-34 induction

SMILES	inhibition [1] [%]	score [2]	rescue above control [3]	cytochrome c release ratio [4]	inhibition of aggregation [5] [%]	glutamate uptake change [6] [%]	inclusion score [7]	aggregation suppression score [8]	parasite load remaining [9]	viability [9]	red/green cell ratio (normalised) [10]	normalised cell number [10, 12]	normalised cell number [10, 13]	fold change [11, 14]	fold change [11, 15]	cell count [11, 16]	cell count [11, 17]
CCOC(=O)OC(C)OC(=O)C1N2C(=O)C(NC(=O)[C@H](N)c3ccccc3)C2SC1(C)C (some centres undefined)	5.61	1.5	-4.3	0.96	70.4	-13.3	2	1.07	43.5% (inactive)	104%	1.19 (inactive)	1.07	1.27	0.906 (inactive)	2.54	11600	12800
C[C@]12CCC3c4ccc(O)cc4CCC3C1CC[C@@H]2O (some centres undefined)	29.2	0.39	6.83	1.24	47.9	35.2	2	0.216	84% (inactive) and 56.6% (inactive)	74.3% and 92.5%	1.16 (inactive)	1.32	1.53	0.991 (inactive)	1.49	11000	11100
CC(=O)[C@@]1(O)CCC2C3C[C@H](C)C4=CC(=O)C=CC4(C)[C@@]3(F)[C@@H](O)C[C@@]21C (some centres undefined)	8.98	1.5	24.4	0.92	-25.4	25.3	3	1.45	116% (inactive) and 26.7% (inactive)	75.2% and 95.6%	1.21 (inactive)	1.18	1.43	0.851 (inactive)	3.38	7310	8590
CN1C2CC(OC(=O)[C@H](CO)c3ccccc3)C[C@H]1[C@H]1OC21 (some centres undefined)	15.1	1.26	6.9	1.03	58.7	1.71	2	1.18	98.3% (inactive) and 40.5% (inactive)	76.7% and 88.6%	0.76 (inactive)	1.11	0.84	0.977 (inactive)	3.37	11400	11600
C[C@H]1O[C@@H](O[C@H]2[C@@H](O)C[C@H](O[C@H]3[C@@H](O)C[C@H](O[C@H]4CC[C@]5(C)C6C[C@@H](O)[C@]7(C)[C@@H](C8=CC(=O)OC8)CC[C@]7(O)C6CC[C@@H]5C4)O[C@@H]3C)O[C@@H]2C)C[C@H](O)[C@@H]1O (some centres undefined)	80	1.17	0	0.9	88.9	-3.95	1.5	1.34	1.4% (inactive) and 1.3% (inactive)	36.1% and 54.9%	0.68 (inactive)	1.14	0.77	0.434 (active)	2.23	193	445
C[C@H](CCC(=O)O)[C@H]1CCC2C3C(CC[C@@]21C)[C@@]1(C)CC[C@@H](O)C[C@H]1C[C@@H]3O (some centres undefined)	20.5	-0.02	3.58	1.17	66.7	-4.34	2	0.256	50.6% (inactive) and 45.5% (inactive)	77.3% and 94.5%	1.02 (inactive)	1.05	1.08	0.898 (inactive)	1.12	11500	12900
C[C@H]1CC2C([C@@H](O)C[C@@]3(C)C2CC[C@]3(O)C(=O)CO)[C@@]2(C)C=CC(=O)C=C12 (some centres undefined)	13.3	1.06	-2	0.64	83.1	14.1	2	1.35	110% (inactive) and 67.7% (inactive)	78.4% and 89.4%	1.21 (inactive)	1.36	1.64	0.922 (inactive)	1.43	7440	8070
COC(=O)C1[C@H]2C[C@H]3c4[nH]c5ccccc5c4CCN3C[C@@H]2CC[C@@H]1O (some centres undefined)	-35.1	1.22	15.8	0.69	9.99	-7.18	2	1.41	81.2% (inactive) and 40.6% (inactive)	73.2% and 95.3%	1.01 (inactive)	1.03	1.04	0.924 (inactive)	3.3	12100	13100
CC(C)[N+]1(C)C2CC[C@@H]1CC(OC(=O)C(CO)c1ccccc1)C2 (some centres undefined)	3.73	1.48	-2.72	0.9	73	-1.05	2	0.901	88% (inactive) and 61.6% (inactive)	79% and 98.1%	0.61 (inactive)	1.35	0.82	0.876 (inactive)	1.18	10700	12200
C#C[C@]1(O)CCC2C3CCC4=CC(=O)CC[C@@H]4C3CC[C@@]21C (some centres undefined)	-3.25	0.94	10.4	1.47	89.7	-5.05	2	0.524	118% (inactive) and 51.8% (inactive)	71.2% and 90%	0.86 (inactive)	1.29	1.11	0.914 (inactive)	1.55	10400	11300
CCCC1O[C@@H]2CC3C4CCC5=CC(=O)C=CC5(C)C4[C@@H](O)CC3(C)[C@]2(C(=O)CO)O1 (some centres undefined)	18.7	1.33	-3.37	1.5	69.2	-4.39	2	1.53	34.5% (inactive) and 13.1% (inactive)	88.8%	1.29 (inactive)	0.99	1.27	0.872 (inactive)	1.29	6800	7800
Cc1onc(-c2ccccc2)c1C(=O)NC1C(=O)N2[C@@H]1SC(C)(C)[C@@H]2C(=O)O (some centres undefined)	7.8	1.09	17.4	0.85	-11.1	-21.8	2	1.34	86.3% (inactive) and 60.5% (inactive)	72.2% and 86.2%	0.97 (inactive)	1.16	1.12	0.832 (inactive)	1.09	11300	13500
C[C@H](CCC(=O)O)[C@H]1CCC2C3C(=O)CC4CC(=O)CC[C@]4(C)C3CC(=O)[C@@]21C (some centres undefined)	12.1	1.59	-5.38	1.29	91.6	7.41	2	1.06	101% (inactive) and 58% (inactive)	69.6% and 86.9%	1.22 (inactive)	1.21	1.47	0.851 (inactive)	1.32	10500	12400
CCCC(=O)O[C@]1(C(=O)CO)CCC2[C@@H]3CCC4=CC(=O)CC[C@]4(C)C3[C@@H](O)C[C@@]21C (some centres undefined)	-18.1	1.15	-7.82	1.03	77.8	33.4	2	1.38	170% (inactive) and 68.7% (inactive)	85% and 121%	1.26 (inactive)	1.07	1.34	0.953 (inactive)	2.16	7610	7980
CC(=O)OCC(=O)[C@@]1(O)CCC2C3CCC4=CC(=O)CC[C@]4(C)C3C(=O)C[C@@]21C (some centres undefined)	-3.61	1.04	-2.34	0.91	69.7	-1.1	2	0.738	120% (inactive) and 65.9% (inactive)	67.1% and 90.7%	1.08 (inactive)	1.08	1.17	0.911 (inactive)	0.583	11400	12500
CCN1CCN(C(=O)NC(C(=O)N[C@@H]2C(=O)N3[C@@H]2SC(C)(C)[C@@H]3C(=O)O)c2ccccc2)C(=O)C1=O (some centres undefined)	-12.4	1.33	11.4	1	57.7	3.02	2	1.27	83.4% (inactive) and 122% (inactive)	73% and 103%	1.25 (inactive)	0.93	1.17	0.831 (inactive)	1.11	10100	12200
C#C[C@]1(O)CCC2C3CCC4=CC(=O)CC[C@@H]4C3CC[C@@]21CC (some centres undefined)	13.1	1.25	7	0.87	11.1	-5.94	2	1.03	86.4% (inactive) and 40.3% (inactive)	65.9% and 90.1%	1.08 (inactive)	0.78	0.84	0.867 (inactive)	2.88	10400	12000
CCN1CCN(C(=O)NC(C(=O)NC2C(=O)N3C(C(=O)O)=C(CSc4nnnn4C)CSC23)c2ccc(O)cc2)C(=O)C1=O (centres undefined)	16.1	1.1	-10	0.84	50.2	15.1	2	1.47	146% (inactive) and 45.3% (inactive)	72.7% and 103%	1.23 (inactive)	0.99	1.22	0.914 (inactive)	3.35	12000	13100
CO/N=C(/C(=O)NC1C(=O)N2C(C(=O)O)=C(COC(N)=O)CSC12)c1ccco1 (centres undefined)	8.13	1.48	-9.55	1.1	28.8	14.5	2	1.29	180% (inactive) and 36.7% (inactive)	72.5% and 86.1%	0.94 (inactive)	1.04	0.97	0.899 (inactive)	3.3	11600	12900
CO[C@H]1/C=C/O[C@@]2(C)Oc3c(C)c(O)c4c(O)c(c(C=NN5CCN(C)CC5)c(O)c4c3C2=O)NC(=O)/C(C)=C\C=C\C(C)[C@H](O)[C@@H](C)[C@@H](O)[C@@H](C)[C@@H](OC(C)=O)[C@@H]1C (some centres undefined)	-10.8	1.2	1.38	0.69	83.1	-15.2	2	0.812	73.9% (inactive) and 34.2% (inactive)	73.4% and 91.2%	1.06 (inactive)	0.87	0.91	0.892 (inactive)	3.2	11300	12700
Nc1ncnc2c1ncn2C1O[C@H](COP(=O)(O)O)[C@@H](O)[C@H]1O (some centres undefined)	5.37	1.5	1.04	0.86	92.6	-13.1	2	1.2	124% (inactive) and 48.3% (inactive)	75.9% and 108%	0.96 (inactive)	1.18	1.13	0.861 (inactive)	1.84	11700	13600
C[C@]12C=CC(=O)C=C1CCC1C3C[C@@H](O)[C@](O)(C(=O)CO)[C@@]3(C)C[C@H](O)[C@@]12F (some centres undefined)	-13.4	1.07	-12.1	1.15	48.1	-1.32	2	1.12	233% (inactive) and 58.4% (inactive)	72.6% and 84.9%	1.46 (inactive)	0.85	1.24	0.829 (inactive)	2.83	6430	7760
